The list is not random: actives were taken first. Their share in the collection is about 1.1%.
MLL CXXC-DNA inh: MLL CXXC-DNA interaction inhibition | Q03164 | MLL-CXXC / FITC-HOXA9 DNA fluorescence polarization | Potency, µM (doses to about 115 µM), inactives show top-dose activity change, negative = inhibition, most hits filed as inhibitors | 0.037% of 290,000 active | AID 2662; active = well fitted inhibition curve with a large enough effect in the polarisation, with a control signal flat, not every such curve was filed as active; inconclusive = small, poorly fitted or top-dose-only effect, or effect the other way, or a change in a side signal; inactive = no such curve, though single readings can be large or run the other way; the % refers to the polarisation; note: potency is the fitted concentration of half-maximal effect
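Purified MLL-CXXC (added from a 7 uM solution) was preincubated 5 min at ambient with pinned compounds in 50 mM Tris-HCl pH 7.5, 50 mM NaCl, 1 mM DTT, 0.05% BSA. Fluorescein-labeled HOX-A9 DNA (50 nM solution) followed, 30 min, then polarization read.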
KCNH2 WT inh: KCNH2 (human, wildtype) channel inhibition | activity change, % at 1.84 µM | 0.37% of 340,000 active | Q12809 | U2OS, BacMam KCNH2, thallium flux FluxOr; stronger effect = lower value | AID 720551;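 active = maximum activity change below -70%; inconclusive = maximum activity change between -70% and -50%; inactive = maximum activity change above -50%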; note: % is set by controls: 0 for no effect and ±100 for the full control effect
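U2OS cells transduced with wild-type KCNH2 virus are loaded with FluxOr dye for 45 min, and thallium flux is measured in kinetic reads before and after stimulation buffer. Rate constants are normalized to DMSO controls.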
Menin-MLL TR inh: inhibitors of human menin-MLL interaction, mutant MLL peptide. O00255. Menin + Texas Red MLL mutant peptide, fluorescence polarization. Potency, µM (doses to about 61.6 µM), for inactives: top-dose FP activity change, negative = inhibition, usual class: inhibitors. 0.23% of 270,000 active. AID 1768; active = well fitted inhibition curve with a large enough effect in the polarisation, with a control signal flat, not every such curve was filed as active; inconclusive = small, poorly fitted or top-dose-only effect, or effect the other way, or a change in a side signal; inactive = no such curve, though single readings can be large or run the other way; the % refers to the polarisation; note: potency is the fitted concentration of half-maximal effect; % of control where 0% means no effect
Target sequence (O00255 whole entry, looked up): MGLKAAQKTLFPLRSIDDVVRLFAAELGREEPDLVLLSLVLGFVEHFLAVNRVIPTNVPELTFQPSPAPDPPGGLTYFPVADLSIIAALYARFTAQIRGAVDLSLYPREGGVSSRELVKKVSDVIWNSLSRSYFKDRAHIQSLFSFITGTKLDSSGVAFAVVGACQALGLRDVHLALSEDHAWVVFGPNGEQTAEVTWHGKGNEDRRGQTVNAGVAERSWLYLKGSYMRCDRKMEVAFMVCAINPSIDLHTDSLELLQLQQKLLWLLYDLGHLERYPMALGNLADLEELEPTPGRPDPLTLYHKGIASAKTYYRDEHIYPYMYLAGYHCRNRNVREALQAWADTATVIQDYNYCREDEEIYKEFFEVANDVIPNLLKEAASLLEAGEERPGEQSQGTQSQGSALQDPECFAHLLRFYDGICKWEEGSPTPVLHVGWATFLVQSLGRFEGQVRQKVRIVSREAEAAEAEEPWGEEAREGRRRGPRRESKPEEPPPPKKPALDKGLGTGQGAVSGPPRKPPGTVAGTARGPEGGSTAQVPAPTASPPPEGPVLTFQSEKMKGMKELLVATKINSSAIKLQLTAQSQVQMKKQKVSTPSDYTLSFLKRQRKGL
KCNH2 3.1 block: inhibitors of human KCNH2 3.1 potassium channel isoform; U2OS KCNH2 3.1, thallium flux FluxOr; stronger effect = lower value; activity change, % (tested at about 1.8 µM); 0.95% of 340,000 active; AID 720553;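 active = maximum activity change below -70%; inconclusive = maximum activity change from -70% to -50%; inactive = maximum activity change above -50%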;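 note: thallium influx rate constant from kinetic fluorescence after stimulation buffer; % is set by controls: 0 for no effect and ±100 for the full control effect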
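Channel expression came from 3.1 mutant virus (1.77 x 10^8 /mL) applied to suspended U2OS cells for 4 h. Flux was tracked with FluxOr dye plus Red40 quencher, and kinetic rate constants normalized to controls.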
Menin MLL FP FL: inhibitors of human menin-MLL interaction, wild-type MLL peptide. 290,000 tested, under 10 active. Fluorescence polarization, fluorescein-MLL peptide displacement from menin. FP activity change, % at 61.4 µM; active = well fitted curve in the direction sought with a large enough effect in the polarisation, not every such curve was filed as active; inconclusive = small, poorly fitted or top-dose-only effect, or effect the other way, or a change in a side signal; inactive = no such curve, though single readings can be large or run the other way; the % refers to the polarisation; note: % of control where 0% means no effect
The depositor's hits bear a star; ? = inconclusive; . = no result given; [ ] = another dose, or the depositor's remark.

SMILES	MLL CXXC-DNA inh	KCNH2 WT inh	Menin-MLL TR inh	KCNH2 3.1 block	Menin MLL FP FL
O=C(c1ccc(Br)cc1)N1CCC(C(=O)N2CCN(Cc3ccccc3)CC2)CC1	33.6%	18.1	.	-4.3	.
COc1cc(/C=C2/SC(=O)NC2=O)ccc1OCc1ccccc1	?	-4.4	?	-4.0	-5.9
COc1cccc(C(=O)NCCCNC(=O)c2cccc(OC)c2)c1	-1.7%	-6.2	5.3%	-1.0	-2.7
CCOC(=O)c1ccccc1NC(=O)COC(=O)C1CCCC1	.	-103.7*	.	10.7	.
O=C(CCCn1c(=S)[nH]c2ccsc2c1=O)NCc1ccco1	-1.9%	-17.2	11.7%	-9.1	5.5
Cn1cc(-c2nc3cnc(N4CCNCC4)nc3n(Cc3ccc(F)cc3)c2=O)c2ccccc21	.	.	-3.2%	.	?
CCOc1ccccc1N(CC(=O)Nc1cccnc1)S(=O)(=O)c1ccc(C)cc1	3.2%	-0.6	-4.0%	-15.4	-0.1
Cc1nc(N2CCN(c3ccccn3)CC2)c2c(C)c(C(=O)Nc3ccc(F)cc3Cl)sc2n1	5.4%	-33.2	.	-87.8*	.
Cc1ccc(C(=O)Nc2ccccc2Cl)cc1	-5.8%	-0.7	4.3%	0.7	-0.3
CCc1cc(SC#N)cc(C)c1N	-1.4%	12.2	-8.3%	-73.6*	-11.6
COc1ccc(OC)c(S(=O)(=O)N2CCC(C(=O)NCc3ccccn3)CC2)c1	-17.4%	-6.3	2.4%	5.8	0.7
CCOc1ccc(NC(=O)OCCN2CCN(CCc3ccccc3)C(C)C2)cc1 (stereo not drawn)	.	-3.1	.	-96.4*	.
Cc1ccc2c(c1)-c1cc(C)ccc1C2=O	.	1.0	.	10.6	.
CCN(CC)S(=O)(=O)c1ccc(N2CCOCC2)c(NS(=O)(=O)c2ccc(C)c(C)c2)c1	3.8%	5.6	10.2%	-94.1*	8.7
O=C(NCCO)Nc1ccc2nc(-c3ccco3)c(-c3ccco3)nc2c1	35.5µM*	.	?	.	?
COc1ccc(-c2cc(C(=O)Nc3ccc(OC)cc3OC)no2)cc1	18.1%	1.6	13.6%	-108.3*	12.3
C=CCC(Nc1ccc(OC)cc1)C(=O)OCC (stereo not drawn)	.	.	2.0%	.	0.8
CC/C(C)=N/Nc1cccc([N+](=O)[O-])c1	-3.7%	-8.5	11.0%	-93.1*	0.0
CCOC(=O)C1=C(C)N=C2SC(C)C(=O)N2C1c1ccc(C(=O)OC)cc1 (stereo not drawn)	0.2%	6.0	-1.6%	18.9	0.1
COc1ccc(C2=NS(=O)(=O)N(C)C(C(=O)N3CCC(C)CC3)=C2)cc1	.	0.8	1.3%	-112.5*	-0.2
CCOc1ccc2c(c1)C(c1ccc(C)cc1)=NNC(c1ccc(OC)cc1)=N2	34.0%	-39.9	-1.4%	-93.7*	3.5
O=C(NCCc1csc(-c2cccnc2)n1)c1ccc(Br)o1	-3.9%	-71.1*	26.3%	5.6	2.4
CC[C@@H](c1ccccc1)n1c(=O)n2n(c1=O)[C@H]1[C@H](O)[C@H]3O[C@H]3C(=O)[C@H]1CC2	.	.	3.1%[11.7 µM]	.	1.3[11.7 µM]
Cc1coc2c(C)c3oc(=O)c(CCC(=O)NCCCN4CCOCC4)c(C)c3cc12	-6.7%	-0.2	-24.8%	11.3	-6.7
Cc1cccc(OC(C)C(=O)Nc2ccc(S(=O)(=O)N3CCCC3)cc2)c1 (stereo not drawn)	4.8%	-10.6	.	-188.4*	.
SMILES	MLL CXXC-DNA inh	KCNH2 WT inh	Menin-MLL TR inh	KCNH2 3.1 block	Menin MLL FP FL
CCOC(=O)C1(CCOc2ccccc2)CCN(Cc2ccc(O)cc2)CC1	34.4%	-20.8	5.6%	-84.1*	3.0
CC(=O)Nc1ccc(S(=O)(=O)N2CCC(c3nnc(-c4ccc(C)cc4)o3)CC2)cc1	.	8.7	13.3%	-137.4*	-1.0
CSc1ccc(S(=O)(=O)NC2CC3CCC2C3)cc1 (stereo not drawn)	-10.6%	-5.4	-0.7%	-2.8	-2.2
CC(/C=N\NC(=O)CN1CCN(S(=O)(=O)c2ccc(C)cc2)CC1)=C\c1ccccc1	6.8%	-7.6	12.3%	-83.8*	3.5
C[C@H]1/C=C\CC(=O)OC[C@H](C)C(=O)N2CCC[C@@H]2C(=O)OC1	.	.	11.7%[11.7 µM]	.	1.2[11.7 µM]
COc1ccccc1CN1CC[C@@]2(CCCN(C(=O)c3cccn3C)C2)C1	.	.	-13.9%	.	-6.6
CCN1CCN(c2ccc(NC(=O)c3ccc(Br)o3)cc2)CC1	0.4%	24.3	2.6%	18.4	1.8
CCC1CCC(N2CCN(c3ccc(F)cc3)CC2)CC1 (stereo not drawn)	0.3%	47.5	-14.8%	-24.0	-2.8
Cc1ccc(C(=O)OCC(=O)NCC2COc3ccccc3O2)cc1 (stereo not drawn)	.	-0.1	.	0.3	.
CCOc1ccc(CN2CCC(Cc3ccccc3)CC2)cc1	21.6%	-84.9*	-27.4%	-91.9*	1.2
CC(C)[C@H](NS(=O)(=O)c1ccccc1)C(=O)OCC(=O)N1N=C(c2ccc(Cl)cc2)CC1c1ccco1 (stereo partly drawn)	-6.6%	-13.0	-15.7%	-74.9*	11.9
Cc1ccc(C(=O)NCCN2C3=NC[C@H](Cc4ccc(O)cc4)N3C[C@H]2Cc2ccc(O)cc2)cc1Br	16.0%	-3.3	.	-9.3	7.0
Cc1cc(OC(=O)c2ccccc2C(F)(F)F)c([N+](=O)[O-])c(=O)[nH]1	1.7%	-0.2	6.1%	-31.2	4.8
C/C(=N\NC(=O)CN1CCN(Cc2ccccc2)CC1)c1ccncc1	-3.1%	5.2	.	2.3	3.6
CCc1ccc(NC(=O)C(=O)NCCN2CCN(C(=O)c3ccc(OC)cc3)CC2)cc1	.	31.3	.	-96.7*	.
Cc1cc(F)c(F)c(C(=O)N2CCCCC2C)c1Cl (stereo not drawn)	9.6%	2.0	-19.5%	2.4	0.0
COc1ccc(OC)c(NC2c3ncccc3C(=O)N2Cc2ccco2)c1 (stereo not drawn)	-6.2%	6.2	0.7%	-80.0*	5.0
N#CCCn1c(=O)c(-c2ccc(Cl)cc2)nc2cnc(Nc3ccccc3)nc21	.	.	10µM*	.	?
O=C(NC1CCN(CC(=O)N(c2ccccc2)c2ccccc2)CC1)c1ccc([N+](=O)[O-])cc1	-11.8%	-76.6*	-11.2%	-110.5*	-5.8
Fc1ccccc1C1c2[nH]c3ccccc3c2CCN1Cc1cccn1-c1ncccn1 (stereo not drawn)	14.4%	-44.3	20.8%	-70.7*	0.8
Cc1ccccc1CN1CCc2c(OCC(=O)N3CCCc4ccccc43)cccc2C1=O	-1.0%	-123.3*	-1.1%	-15.0	6.1
CCOC(=O)C1(CCOc2ccccc2)CCN(Cc2ccc(C)o2)CC1	-11.5%	12.4	?	-9.6	8.1
NCCNc1ccc(C(=O)N2c3ccccc3Sc3ccccc32)cc1[N+](=O)[O-]	?	7.5	-1.2%	-174.8*	-6.0
COc1ccccc1NC(=O)Cn1nnc(-c2ccccc2NC(=O)c2cc3ccccc3oc2=O)n1	-11.2%	-3.3	20µM*	0.3	-0.8
